Screening data: PubChem BioAssay, National Center for Advancing Translational Sciences (NCATS)
ClpP mod: qHTS Assay for Activators of ClpP; Potency, µM (highest dose often 57.5 µM), inactives show at the highest dose activity change, negative = active; actives 1.9% (n = 340,000); ATP-dependent Clp protease proteolytic subunit (Bacillus subtilis (strain 168)), P80244; purified B. subtilis ClpP, FRET peptide cleavage, 20 min; AID 651965, 2013; active = well fitted falling curve with a large enough effect; inconclusive = small, poorly fitted or top-dose-only effect; inactive = no such curve, though single readings can be large or run the other way; note: potency is the fitted concentration of half-maximal effect; the source files actives as falling curves though it sought activators and does not explain the sign; nearly all actives have a fitted effect of over 65% in size
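FRET quenching reversal measured ClpP activation: 10 microg/mL B. subtilis ClpP at pH 8 with the FRET-FV decapeptide, read at 430 nm after 320 nm excitation. The 20-min minus 0-min signal was scaled between DMSO/no-enzyme wells and ADEP (5.8 microM final).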
KCNH2 WT inh: blocks the wildtype human KCNH2 potassium channel. Q12809. U2OS, BacMam KCNH2, thallium flux FluxOr; active compounds read low. activity change, % at 1.84 µM. actives 0.37% (n = 340,000);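 active = maximum activity change below -70%; inconclusive = maximum activity change between -70% and -50%; inactive = maximum activity change above -50%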; note: % is set by controls: 0 for no effect and ±100 for the full control effect
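U2OS cells were transduced with wild-type KCNH2 virus (2.03 x 10^8 / mL) for 4 h at room temperature, then cultured overnight at 37 C. Thallium flux was read with FluxOr dye. Rate constants were normalized to DMSO controls.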
12-LOX inh: blocks human arachidonate 12S-lipoxygenase; purified 12hLO, xylenol orange hydroperoxide absorbance; Potency, µM (top dose mostly 108 µM), inactives show at the top dose activity change, negative = inhibition, actives largely listed as inhibitors; actives 1.1% (n = 580,000); active = well fitted inhibition curve with a large enough effect; inconclusive = small, poorly fitted or top-dose-only effect, or another doubt; inactive = no such curve, though single readings can be large or run the other way; note: potency is the fitted concentration of half-maximal effect; % is set by controls: 0 for no effect and ±100 for the full control effect
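Purified human 12hLO at 150 nM in 25 mM Hepes, 0.01% Triton X-100, pH 7.0, preincubated 15 min at room temperature with compound. Reaction started with 40 uM arachidonic acid, 30 min at room temperature. Hydroperoxide measured by Fe-xylenol orange, 573/405 nm absorbance ratio.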
KCNH2 3.1 block: inhibitors of human KCNH2 3.1 potassium channel isoform. activity change, % (tested at about 1.8 µM). U2OS KCNH2 3.1, thallium flux FluxOr; active compounds read low. actives 0.95% (n = 340,000). AID 720553;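 active = maximum activity change below -70%; inconclusive = maximum activity change from -70% to -50%; inactive = maximum activity change above -50%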;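 note: thallium influx rate constant from kinetic fluorescence after stimulation buffer; % is set by controls: 0 for no effect and ±100 for the full control effect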
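Thallium flux read-out: FluxOr dye with Red40 quencher in HBSS/HEPES, 45 min at RT. Rate constants from kinetic reads were normalized to positive and negative DMSO controls. Cells: U2OS virally expressing the 3.1 isoform.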
LDHA inh: LDHA (human) enzyme inhibition; activity change, % (values are at about 110 or 230 µM); actives 0.15% (n = 480,000); purified LDHA, NADH/diaphorase-resazurin fluorescence; active compounds read low; P00338; in the data active = activity change below about -30%; inconclusive = mostly about -25% to -30%;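 note: plate controls were DMSO wells for no effect and wells without enzyme for full effect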
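LDH5 2 nM; NADH 0.06 mM, pyruvate 0.2 mM; 200 mM Tris pH 7.4, EDTA, Tween-20; 5 min RT. Detection: diaphorase 0.133 mg/mL + resazurin 37 µM, fluorescence ex540/em590 at 0 and 20 min; normalized to enzyme-free and DMSO wells.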
BCR signal inh: inhibitors of chronic active B-cell receptor signaling; ABC-DLBCL IkBa-CBG/CBR reporter, luminescence ratio, 4 h; Potency, µM (titrated, usually from 46.1 µM), inactives show at the highest dose activity change, negative = inhibition, actives largely listed as inhibitors; actives 0.05% (n = 340,000); active = well fitted inhibition curve with a large enough effect in the signal ratio, with a control signal flat, not every such curve was filed as active; inconclusive = small, poorly fitted or top-dose-only effect, or effect the other way, or a change in a side signal; the % refers to the signal ratio;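 note: potency is the fitted concentration of half-maximal effect; plate controls were basal doxycycline-induced cells for no effect and cells given 10 µM MG132 for full effect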
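TMD8 human ABC-DLBCL cells with doxycycline-inducible IκBα–green luciferase fusion and unfused red luciferase, in 0.5% FBS medium; compounds up to 46 uM, 4 h at 37C. Green/red luminescence ratio, filter-overlap corrected, fitted to concentration-response curves.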
* marks the source's active call; other numbers are inactive results; i = inactive; ? = inconclusive; nt = not tested or not shown; ! = not active in a repeat; [ ] = remark or other dose. Hits are enriched below; roughly 3% of the tested compounds scored in any of these assays.

SMILES	ClpP mod	KCNH2 WT inh	12-LOX inh	KCNH2 3.1 block	LDHA inh	BCR signal inh
COc1ccc(-c2noc3c2-c2nc(-c4ccccc4F)sc2CC3)cc1	-2%	-4	40µM*	-12	10	7%
Cc1ccccc1/C=C(\C#N)c1nc2ccccc2[nH]1	nt	nt	?	nt	-1	nt
CCOc1cc2c(c3c1C(c1ccccc1)N(S(=O)(=O)c1ccc(C)cc1)C3)C(=O)C=CC2=O (centres undefined)	1%	nt	1.1µM*	nt	8	nt
CCOC(=O)CSc1nnc(Cc2ccccc2)n1-c1ccc(C)cc1	1%	1	-3%	2	-15	13%
COc1ccc(-c2ccnc(SCC(=O)c3ccc(Cl)cc3)n2)cc1	-2%	4	-4%	-10	-4	-3%
CCN1CCc2c(sc3c2c(=O)n(-c2ccc(Cl)cc2)c(=O)n3CCN2CCCC2)C1	nt	nt	?	nt	8	nt
CCc1ccc(OCCCC(=O)Nc2nnc(C3CCCO3)s2)cc1 (centres undefined)	-1%	-248*	5%	0	-5	?
CC1CN(C(=O)c2cc(-c3ccc(Cl)s3)nc3ccccc23)CC(C)O1 (centres undefined)	28µM*	0	?	-5	-5	-4%
Fc1cccc(Cl)c1/C=N/Nc1c(Cl)cc(Cl)cc1Cl	nt	nt	?	nt	-6	nt
COc1ccc(NC(=O)CCS(=O)(=O)c2nc(-c3cccs3)cc(C(F)(F)F)n2)cc1OC	17%	nt	?	nt	9	nt
CC12CCC(C(=O)N(c3nccs3)C1=O)C2(C)C (centres undefined)	nt	-4	15%	6	-13	nt
Cc1ccc(Cn2c(-c3ccccc3)nc3ccccc32)cc1	-20%	nt	-5%	nt	3	nt
CC(=O)Nc1ccc(NC(=O)C(c2ccccc2)N2Cc3ccccc3C2=O)cc1 (centres undefined)	0%	nt	?	nt	2	nt
Cc1ccc(C(=O)N2CCC3(CC2)Nc2ccccc2NC3=O)cc1O	nt	nt	40%	nt	nt	nt
COc1ccc(C2(c3ccc(O)cc3O)CC(c3ccccc3Cl)NC(=S)N2)cc1 (centres undefined)	nt	-6	18µM*	11	-6	-15%
Cc1cccc(OCCC(=O)OCC(=O)c2cc3ccccc3o2)c1	nt	nt	50µM*	nt	1	nt
COc1ccc(-c2nc(Cn3c(SCc4cccc(F)c4)nc4ccncc43)c(C)o2)cc1OC	-5%	-1	34%	-107*	-3	?
Clc1ccccc1-c1nc(-n2ccnc2)c2ccccc2n1	nt	nt	56µM*	nt	nt	nt
O=C(COC(=O)c1ccc2ccccc2n1)Nc1cccc2ccccc12	nt	nt	?	nt	9	nt
CC(=O)NC(=S)Nc1ccc(NC(=S)NC(=O)c2cccs2)cc1	-1%	-16	?	4	-1	8%
CC(=O)Nc1ccc(C(=O)OCC(=O)N2CC3(C)CC2CC(C)(C)C3)cc1 (centres undefined)	nt	-4	-19%	-13	5	2%
COc1ccc2c(c1)[N+](C)(C)C(C)(C)C=C2C	-2%	-7	32µM*	12	6	?
O=C(O)CCC(NC(=O)c1ccc(-c2ccc(Cl)cc2)s1)C(=O)O (centres undefined)	nt	nt	9%	nt	-1	nt
CCOC(=O)c1[nH]c2ccc(OC)cc2c1NC(=O)CN1CCC2(CC1)OCCO2	14µM*	-16	47%	7	0	?
Cc1cc(C)cc(Nc2nc(-c3ccc(S(=O)(=O)N4CCCC4)cc3)cs2)c1	4%	-5	-25%	2	-4	17%
Cc1ccc(NCc2n[nH]c(=S)n2-c2ccccc2)cc1	nt	i	28µM*	-1	0	-1%
O=C(NC1CCSC1=O)c1cc2ccccc2o1 (centres undefined)	nt	nt	3%	nt	0	nt
